# Bioassay records from PubChem.
# Dicer processing = blocks human Dicer maturation of pre-miR-21. cat-ELCCA pre-miR-21 Dicer processing, chemiluminescence; hits give high values. z-score at 25 µM. 6% of 47,000 active; in the data active = z-score above about 3, passing the limit was not always enough;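 also: plate controls were vehicle for no effect and no enzyme for full effect; higher signal means more uncleaved substrate so more Dicer inhibition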
# Starred values were filed as active, the others as inactive. This is one part of a sample in which hits are shown more often than they occur.
SMILES,Dicer processing
CCCc1nccn1S(=O)(=O)c1cc(Cl)ccc1OC,-0.45
O=C(NC1(N2CCCCC2)C(=O)c2ccccc2C1=O)c1ccc(C(F)(F)F)cc1,-0.56
CCCCOC(=O)Nc1nc2ccc(C)cc2s1,2.3
CCOc1ccc(S(=O)(=O)Nc2cc(C)ccn2)cc1,-1.1
NNC(=S)Nc1ccc(Br)c(Cl)c1,5
COc1cc(O)ccc1C1Nc2ccc(C)cc2-c2cc(C)nn21 (stereo unspecified),2.7
COc1ccc(S(=O)(=O)NCc2ccc3c(c2)OCO3)cc1OC,3.6*
CCCNC(=O)Cn1nc(C(F)(F)F)c(Br)c1C,-0.64
CCCCC(C(=O)O)N1C(=O)C2CC=C(Cl)CC2C1=O (stereo unspecified),0.56
CC(C)(C)OC(=O)NCCNc1ccc(C(F)(F)F)cc1N1C(=O)CC2(CCCC2)C1=O,-1.1
N#CC(C#N)=NNc1ccccc1Oc1ccc(Cl)cc1Cl,3.9*
COc1ccc(S(=O)(=O)N2CCSC2c2ccccc2Cl)cc1 (stereo unspecified),3.3*
CCOC(=O)c1cnn(-c2ccc([N+](=O)[O-])cc2)c1-n1cccc1,-0.86
CCOc1cccc(=O)c2c(C)n(CC(=O)c3ccccc3)c(C)c12,1.8
O=C(CC1(O)C(=O)N(Cc2ccccc2)c2ccc(Br)cc21)c1cccnc1 (stereo unspecified),2.6
O=C(NCC1CC1)Nc1sccc1-n1cccc1,-3
COc1cccc(C2CC(c3ccc(Br)cc3)=NN2C(=O)CCC(=O)O)c1OC (stereo unspecified),-0.46
CS(=O)(=O)c1sc(NC(=O)Nc2ccc(Cl)cc2)c2c1C=CCC2,3.3*
COc1ccc(NC2=NC(C)(CO)CS2)cc1 (stereo unspecified),0.62
CC1(C)CC(=O)C2=C(C1)c1c(ccc3ccccc13)NC2c1cccnc1 (stereo unspecified),-1.1
Cc1ccc(C(=O)CNC2=NCCC2)cc1,-0.13
Cc1cccc(NC(c2ccc(F)cc2)c2ccc3cccnc3c2O)n1 (stereo unspecified),8.9*
CCOC(=O)c1c(N)oc2c(-c3ccc(C(C)C)cc3)c3c(C(=O)OCC)c(N)oc3cc12,0.39
Cc1ccc(Cc2c(C)nc(N3CCCC3)[nH]c2=O)cc1,0.86
COc1ccccc1-n1c(C)c(C(=O)O)c2cc(OC)c3ccccc3c21,4.6*
SMILES,Dicer processing
c1ccc(COc2ccc3[nH]ccc3c2)cc1,6.8
Cc1ccc2c3c1C(=O)C(=O)N3C(C)(C)CC2(C)c1ccccc1 (stereo unspecified),0.59
O=S(=O)(n1nccc1C(c1ccccc1)c1ccccc1)C(F)(F)F,0.02
CCOC(=O)c1ccc(NC(=S)Nc2ncccc2C)cc1,0.21
Cn1nc(-c2ccc(S(=O)(=O)N3CCN(CCc4ccccc4)CC3)s2)cc1C(F)(F)F,-0.7
CSC(=CC(=O)c1ccc(Oc2ccccc2)cc1)SC,0.4
CSC1=N/C(=C\N(C)C)C(=O)N1CCOc1ccc(Cl)cc1,3.3*
Brc1ccc(-c2csc(Nc3ccncc3)n2)cc1,32
Cc1ccc(-c2nc3cc(NCc4ccc5c(c4)OCO5)ccc3o2)cc1,8*
Clc1ccc(Cn2nnc(N3CCCCC3)n2)cc1,14
CC(C)CCN1Cc2ccccc2C1,5.1*
Cc1ccc(C(NC(=O)C(C)C)c2ccc3cccnc3c2O)cc1 (stereo unspecified),13
CCCOc1ccc(C2c3c(oc4ccccc4c3=O)C(=O)N2c2ccc(C)cn2)cc1OCC (stereo unspecified),-0.52
CC1(C)SC(c2ccc(F)cc2)N[C@H]1C(=O)O (stereo partly specified),-1.1
CCOc1ccc(N2CC(O)=C(c3nc4ccccc4c(=O)[nH]3)C2=N)cc1,1.1
CCNc1nc2c(Cl)cc(Cl)cc2s1,-0.3
Cc1ccnc(Nc2nc(-c3ccc(O)cc3)cs2)c1,4.5
Cc1nnc(N2C(=O)C(O)=C(C(=O)c3ccco3)C2c2ccc(Cl)cc2)s1 (stereo unspecified),4.2*
O=C(NCCCn1cccc1)c1c(F)cccc1F,0.39
O=C(Cn1c(NCCO)nc2ccccc21)c1cccc2ccccc12,4.2*
COc1ccc2c(c1)C1=NN(C(C)=O)C(c3ccc(Br)cc3)C1CC2 (stereo unspecified),-0.3
Cn1cccc1C(=O)N/N=C(\N)CN1CCCCC1,-1
CC(C)S(=O)(=O)c1csc(NC(=O)Nc2ccccc2Cl)c1,1.7
O=C(CN1CCCCC1)N1N=C2c3ccccc3CCC2C1c1ccc(F)cc1 (stereo unspecified),-1.2
c1ccc(Cn2c(NCc3cccs3)nc3ccccc32)cc1,3*
SMILES,Dicer processing
CCOC(=O)c1sc(N2C(=O)C(=O)/C(=C(/O)c3ccccc3)C2c2ccc(O)cc2)nc1C (stereo unspecified),2.3
COc1oc(-c2ccc(C)cc2)nc1C(F)(F)F,4.3*
CC(C)S(=O)(=O)c1csc(NC(=O)Nc2cc(Cl)ccc2Cl)c1Cl,5.3*
COc1ccc(Sc2ccccc2C(=O)O)c(C(=O)O)c1,-0.72
NC(=S)Nc1ccccc1N1CCOCC1,-1.1
O=S(=O)(c1ccccc1)c1ccc(S(=O)(=O)N2CCOCC2)s1,-0.55
NC(=O)CSc1nnc2ccccn12,0.34
CCc1nnc2c3c4c(sc3ncn12)CC(C)CC4 (stereo unspecified),-0.79
ON/C=N/c1nc2c(s1)CCc1ccccc1-2,2.3
CCCN1CN=C(NS(=O)(=O)c2ccc(C)cc2)NC1,0.67
Cc1cc2nc3n(c2cc1C)C(O)C=C(c1ccccc1)S3 (stereo unspecified),0.78
Cc1cc(C)nc(NS(=O)(=O)c2ccc(Nc3nc(-c4c(C)nc5ncccn45)cs3)cc2)n1,2.2
NC(=S)CCn1cccc(C(F)(F)F)c1=O,-1.7
COC(=O)C1=C(C(=O)c2ccccc2)C(c2ccccc2OC)n2nnnc2N1 (stereo unspecified),0.01
O=C(O)c1ccc2c(=O)n3c4ccc(Cl)cc4nc3c3ccc(C(=O)O)c1c23,0.93
COc1cc2c(cc1OC)CN(C(=O)CSc1nnc3ccccn13)CC2,-0.05
O=C(Nc1ccc2c(c1)OCCO2)Nc1nnc(C2CC2)s1,2.1
CC(C)(C)c1ccc(-c2cc(NS(=O)(=O)c3ccc(Cl)cc3)n[nH]2)cc1,-7.5
CC1CCCC(N2CCN(Cc3ccc(Cl)cc3)CC2)C1 (stereo unspecified),0.84
Cc1nc(N=Nc2ccc(S(=O)(=O)O)cc2S(=O)(=O)O)c(COP(=O)(O)O)c(C=O)c1O,3.1*
CCOc1ccc(C2CC(=O)C3=C(C2)NC(C)=C(C(=O)OCCOC)C3c2cccs2)cc1OC (stereo unspecified),-1.4
CC(=O)Nc1cc(Cl)c(F)cc1NC(=O)c1c(-c2c(Cl)cccc2Cl)noc1C,0.3
COc1ccc(S(=O)(=O)n2cnc(C)c2)cc1OC,-0.51
O=[N+]([O-])c1ccc(Oc2c(Cl)cc(S(=O)(=O)N3CCOCC3)cc2Cl)cc1,-1.4
NC(=S)N/N=C/c1c(Sc2ccc(Cl)cc2)nc2sccn12,0.34
